Data on eleven compounds can be found in PubChem BioAssay (Tox21).

Inconclusive results are not listed. Unmarked numbers belong to inactive results. The source made the active and inactive calls. Unless noted, the call rests on the fitted dose curve; in most records, active means well fitted curve in the direction sought with a large enough effect in the repeat runs; inconclusive means weak or mixed curves; inactive means no such curve, though single readings can be large; an effect the other way counts as inactive or inconclusive.

A short description of test [1]: qHTS assay to identify small molecule antagonists of the retinoid acid receptor (RAR) signaling pathway - cell viability counter screen (AID 1159551). Further: nearly all actives have a fitted effect of over 35% in size. In a few lines:
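Cytotoxicity counter screen in C3RL4 cells: 6 h compound exposure with 1 uM retinol (final), viability from cellular ATP by luminescence.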

A short description of test [2]: qHTS assay to identify small molecule antagonists of the retinoic acid receptor (RAR) signaling pathway (AID 1159552; further: nearly all actives have a fitted effect of over 50% in size). In a few lines:
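Test chemicals and DMSO controls were pin-transferred onto C3RL4 cells a day after seeding; retinol (1 uM final) followed at once. Luminescent reporter output was quantified after 6 hr of co-incubation and 30 min with detection reagent.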

Test [3] can be described thus: qHTS assay to identify small molecule agonists of the retinoic acid receptor (RAR) signaling pathway (AID 1159553). Further: potency means the concentration at half of the fitted maximal effect. The method, boiled down: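 Agonist activity was scored in C3RL4 cells bearing a retinoic acid response element luciferase construct. Cells were treated with compounds for 6 hr at 37 C, and luciferase signal was measured as luminescence.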
Test [4] can be described thus: qHTS assay to identify small molecule antagonists of the estrogen related receptor (ERR) signaling pathway from Tox21 library - cell viability counter screen (AID 1224834). Further: nearly all actives have a fitted effect of over 30% in size. In a few lines:
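Cytotoxicity of test substances is gauged in the same ERR cells used for the antagonist screen, after 17.5 h of compound treatment at 37 C, by CellTiter-Fluor fluorescence measured after 30 min.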
(In general: Quantitative high-throughput screening tests each substance at several concentrations.)

The target of test [5] is Luciferin 4-monooxygenase (Photinus pyralis) (UniProt P08659). Kind of test: qHTS assay to identify small molecule inhibitors of firefly luciferase (AID 1224835). Further: nearly all actives have a fitted effect of over 25% in size. Further: potency means the concentration at half of the fitted maximal effect. In a few lines: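 Inhibition of purified Photinus luciferase is measured by luminescence. Substrate levels (D-luciferin, ATP) sit at their KM values. Each compound is tested in a concentration series.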
Sequence of Luciferin 4-monooxygenase (Photinus pyralis) (P08659 whole entry, looked up): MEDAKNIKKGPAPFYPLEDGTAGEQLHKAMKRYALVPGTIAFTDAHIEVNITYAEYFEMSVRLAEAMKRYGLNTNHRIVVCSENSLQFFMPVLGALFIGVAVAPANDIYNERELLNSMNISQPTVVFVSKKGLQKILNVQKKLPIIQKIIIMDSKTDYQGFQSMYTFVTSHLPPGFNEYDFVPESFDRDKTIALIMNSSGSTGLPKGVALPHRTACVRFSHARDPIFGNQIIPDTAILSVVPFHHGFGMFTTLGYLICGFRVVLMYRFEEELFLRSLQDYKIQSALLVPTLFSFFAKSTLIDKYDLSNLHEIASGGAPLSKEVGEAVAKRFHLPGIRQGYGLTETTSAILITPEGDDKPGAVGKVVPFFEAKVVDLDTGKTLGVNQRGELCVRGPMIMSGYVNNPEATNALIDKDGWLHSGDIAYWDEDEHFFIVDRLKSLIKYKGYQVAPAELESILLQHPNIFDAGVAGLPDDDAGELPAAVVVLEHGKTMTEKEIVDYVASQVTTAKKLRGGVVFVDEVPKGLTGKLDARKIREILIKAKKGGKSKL
The nature of test [6]: qHTS assay to identify small molecule agonists of the constitutive androstane receptor (CAR) signaling pathway - cell viability counter screen (AID 1224836). Further: series mostly up to about 92 µM; nearly all actives have a fitted effect of over 45% in size. In a few lines:
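23 h treatment, 37 C, 5% CO2. Cell line: HepG2 stably expressing hCAR with a CYP2B6-2.2kb construct. Co-treatment: PK11195, 0.75 uM final. Read-out: CellTiter-Fluor fluorescence intensity.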

Test [7] in a line: qHTS assay to identify small molecule antagonists of the constitutive androstane receptor (CAR) signaling pathway - cell viability counter screen (AID 1224837). Further: series mostly up to about 92 µM; nearly all actives have a fitted effect of over 45% in size. In a few lines: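 Multiplexed cytotoxicity read-out for the CAR antagonist screen: double-stable HepG2-CYP2B6-hCAR cells co-treated with 50 nM CITCO (final) and compound over 15 concentrations, incubated 23 hr, then assessed by CellTiter-Fluor fluorescence.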

Test [8] deals with Nuclear receptor subfamily 1 group I member 3 (Homo sapiens) (UniProt Q14994). Kind of test: qHTS assay to identify small molecule antagonists of the constitutive androstane receptor (CAR) signaling pathway (AID 1224838). Further: nearly all actives have a fitted effect of over 40% in size. In a few lines: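 Compounds were titrated across 15 concentrations onto HepG2 cells double-stably expressing hCAR and a CYP2B6-2.2kb reporter, together with 50 nM CITCO (final). After 24 h at 37 C, luciferase activity was measured by luminescence.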
Sequence of Nuclear receptor subfamily 1 group I member 3 (Homo sapiens) (Q14994 whole entry, looked up): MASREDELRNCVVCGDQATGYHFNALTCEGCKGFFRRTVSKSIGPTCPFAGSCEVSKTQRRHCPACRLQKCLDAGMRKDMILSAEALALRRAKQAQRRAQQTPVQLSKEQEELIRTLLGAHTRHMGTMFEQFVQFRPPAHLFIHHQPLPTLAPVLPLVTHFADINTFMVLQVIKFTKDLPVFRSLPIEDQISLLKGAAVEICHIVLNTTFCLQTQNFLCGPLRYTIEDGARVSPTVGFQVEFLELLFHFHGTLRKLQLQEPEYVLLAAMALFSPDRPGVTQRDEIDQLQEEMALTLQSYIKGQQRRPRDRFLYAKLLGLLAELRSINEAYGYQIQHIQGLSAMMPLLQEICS

Test [9] has the same target. Kind of test: qHTS assay to identify small molecule agonists of the constitutive androstane receptor (CAR) signaling pathway (AID 1224839). Further: nearly all actives have a fitted effect of over 15% in size. Further: potency means the concentration at half of the fitted maximal effect. The method, boiled down: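 Compounds tested at 15 concentrations on HepG2 cells stably harbouring hCAR and CYP2B6-2.2kb reporter constructs, co-treated with PK11195 (0.75 uM final), 24 h at 37 C; luminescent reporter signal quantified.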

A short description of test [10]: qHTS assay to identify small molecule antagonists of the estrogen related receptor signaling pathway with the pleiotropic PPARgamma coactivator (PGC) from Tox21 10K library - cell viability counter screen (AID 1224840; active means well fitted cell-killing curve with a large enough effect in the repeat runs, not every such curve was filed as active; further: nearly all actives have a fitted effect of over 40% in size). In a few lines:
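Step one, plate 2,000 PGC/ERR cells per well; step two, incubate 6 h at 37 C/5% CO2; step three, pin-transfer compounds; step four, incubate 17.5 h; step five, add CellTiter-Fluor and read fluorescence after 30 min.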

A short description of test [11]: qHTS assay to identify small molecule antagonists of the estrogen related receptor signaling pathway with the pleiotropic PPARgamma coactivator (PGC) from Tox21 10K library (AID 1224841; call rule not given here; further: series mostly up to about 92 µM; actives are mostly falling curves and most rising ones were filed inactive; nearly all actives have a fitted effect of over 50% in size). In a few lines: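 Antagonism in this quantitative HTS is taken from loss of luciferase signal in PGC/ERR cells. Cells (2,000/well) are treated with compounds in DMSO after a 6 h settling period and read by One-Glo luminescence after 18 h.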

Test [12] is described as follows: qHTS assay to identify small molecule agonists of the estrogen related receptor signaling pathway with the pleiotropic PPARgamma coactivator (PGC) from Tox21 10K library (AID 1224842). Further: nearly all actives have a fitted effect of over 15% in size. The method, boiled down:
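Luminescence from One-Glo (30 min, room temperature) measured after PGC/ERR cells had 18 h at 37 C with pinned compound (23 nL in DMSO). Cells had been seeded at 2,000 per well and pre-incubated 6 h.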

The nature of test [13]: qHTS assay to identify small molecule agonists of the RXR signaling pathway - cell viability counter screen (AID 1159529). Further: nearly all actives have a fitted effect of over 50% in size. Further: potency means the concentration at half of the fitted maximal effect. The method, boiled down:
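Compounds dissolved in DMSO were pinned onto HEK 293T cells carrying a beta-lactamase reporter under RXR-alpha control and incubated 16 hr. Cytotoxicity was then quantified by CellTiter-Glo luminescence.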

Consider `O=S(=O)(O)c1ccccc1O`, for which the result in test [1], in test [6], in test [7] and in [10] was inactive. The Potency entry in [2], in test [3], in [4], in [5], in test [8] and in [9] was “inactive” each time. Besides, the Potency entry in [11] and in [12] was “inactive” throughout.

Turning to `COc1ccc(COC=O)cc1`, the Potency result in test [13], in test [2], in [3], in [4], in [5] and in test [9] was “inactive” in each case. For the same compound, the Potency result in [11] and in test [12] was “inactive” each time. The compound was called inactive in test [1], in [6] and in test [10].

For the compound `O=C(O)C(O)[C@H](O)[C@@H](O)[C@H](O)[C@H](O)CO` (some centres undefined), in [13], the Potency is 49.5 µM (active). Moreover, the compound was classed as inactive in [1], in test [6], in [7] and in test [10]. For the same compound, the Potency entry in [2], in test [3], in test [4], in [5], in test [8] and in [9] was “inactive” throughout. Also, in test [12], the Potency entry is “inactive”.

In the case of `COc1ccc2cc(C=O)ccc2c1`, the call in test [1], in test [6] and in test [10] was inactive. The Potency entry in test [2], in [3], in [8], in test [9], in test [11] and in test [12] was “inactive” throughout. Besides, the Potency in test [5] was 34.7 µM (active).

Take `CCCC=O`: the Potency result in test [13], in test [2], in [3], in test [5], in test [8] and in test [9] was “inactive” in each case. Also, the Potency result in test [12] is “inactive”. Besides, the result in [1], in [6], in test [7] and in test [10] was inactive.

Turning to `CCC(=O)/C=C/c1ccc(OC)cc1`, the Potency entry in test [13], in test [2], in [4], in [8], in [11] and in test [12] was “inactive” throughout. The result in test [1], in test [7] and in [10] was inactive. Moreover, the Potency in test [3] was 61.1 µM (active); in test [5] it was 35.6 µM (active); in test [9] it was 54.5 µM (active).

As to `O=[N+]([O-])c1ccc(Oc2ccc([N+](=O)[O-])cc2)cc1`, the Potency entry in test [13], in [2], in [3], in [4], in test [8] and in test [9] was “inactive” throughout. Moreover, the Potency entry in [11] and in test [12] was “inactive” each time. For the same compound, the call in [1], in [6], in [7] and in [10] was inactive.

In the case of `C1=C\CC/C=C\CC/C=C\CC/1`, the Potency entry in [13], in test [2], in test [3], in test [4], in test [9] and in [11] was “inactive” in each case. For the same compound, in [12], the Potency result was “inactive”. Further, the outcome in test [1], in test [6] and in test [10] was inactive.

As to `CCC(=O)Nc1cccc(N)c1`, the compound was classed as inactive in [1], in [6], in [7] and in test [10]. For the same compound, the Potency entry in test [2], in [3], in test [4], in test [5], in [8] and in [9] was “inactive” throughout. Besides, the Potency result in test [11] and in test [12] was “inactive” throughout.

For the compound `C=C(C)C(=O)OCCC(C)OC(=O)C(=C)C` (centres undefined), the Potency result in test [13], in test [2], in test [3], in test [4], in test [5] and in test [8] was “inactive” in each case. Moreover, the Potency entry in [9], in test [11] and in test [12] was “inactive” throughout. The call in test [6], in test [7] and in test [10] was inactive.

Take `C=C(C)C1CC=C(C)C(O)C1` (centres undefined): the Potency entry in test [13], in [2], in test [3], in test [5], in [9] and in test [11] was “inactive” in each case. Also, the Potency entry in [12] is “inactive”. Moreover, the result in test [1], in [7] and in test [10] was inactive.
